In PubChem BioAssay:
Activity calls are given as the source filed them.

What was measured:
[1] = optical density shifts of acrAB sulA E. coli – strain DRC41, OD650, 48 h, E. coli filamentation inducer project, primary screen (AID 1152); conditions: higher = more signal, called active from +8 up or from −8 down;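 note: E. coli MC1000 strain DRC41 lacking acrAB efflux pump and sulA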
[2] = probe aLefty1 binding on compound microarray – biochemical, small-molecule microarray, 635/667 nm fluorescence, primary screen (AID 1153); conditions: higher = more signal;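 note: score merges spot fluorescence with signal-to-noise ratio from the scanned slide images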
[3] = plasmodial surface anion channel blockers, osmotic lysis – cell-based, P. falciparum Indochina, OD700, 1 h, primary screen (AID 1154); conditions: P. falciparum Indochina infected RBC osmotic lysis, higher = more signal, called active from +8 up or from −8 down
[4] = plasmodial surface anion channel blockers, osmotic lysis – cell-based, P. falciparum Indochina, OD700, 2 h, primary screen (AID 1155);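 note: lysis reports solute entry through the parasite surface anion channel PSAC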; conditions: P. falciparum Indochina infected erythrocytes, higher = more signal, called active from +8 up or from −8 down
[5] = changes in parasitized red cell lysis, either direction – P. falciparum Indochina, OD700, 3 h, PSAC antagonist project, primary screen (AID 1156); conditions: P. falciparum-infected erythrocytes, osmotic lysis, higher = more signal, called active from +8 up or from −8 down
[6] = plasmodial surface anion channel blockers, osmotic lysis – cell-based, P. falciparum Indochina, OD700, 18 h, primary screen (AID 1157); conditions: P. falciparum Indochina infected erythrocytes, osmotic lysis OD700, 18 h; higher = more signal, called active from +8 up or from −8 down
[7] = S6 kinase pathway phospho-S6 level changes – cell-based, A549, cytoblot, luminescence, serum-stimulated, primary screen (AID 1158); conditions: 5 h, higher = more signal;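 note: serum-stimulated A549 lung adenocarcinoma cells; signal is phosphorylated S6 detected by cytoblot immunostaining with HRP secondary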
[8] = biological target: NADPH oxidase 2 (Homo sapiens) (UniProt P04839); assay: compounds shifting NOX2 Amplex Red fluorescence – cell-based, HEK293-NOX2, PMA-stimulated, NOX inhibitor project, primary screen (AID 1159); conditions: 45 min, higher = more signal, called active from +8 up or from −8 down; note: test concentration not given here
[9] = biological target: NADPH oxidase 4 (Homo sapiens) (UniProt Q9NPH5); assay: compounds shifting NOX4 Amplex Red fluorescence – cell-based, HEK293-NOX4, tetracycline-induced, NOX inhibitor project, primary screen (AID 1160); conditions: HEK293-NOX4, Amplex Red H2O2 fluorescence, 45 min; higher = more signal, called active from +8 up or from −8 down
[10] = biological target: NADPH oxidase 5 (Homo sapiens) (UniProt Q96PH1); assay: compounds shifting NOX5 Amplex Red fluorescence – cell-based, HEK293-NOX5, NOX inhibitor project, primary screen (AID 1161); conditions: HEK293-NOX5, ionomycin, 45 min, higher = more signal
[11] = compound effects on lung adenocarcinoma cell viability – A549, calcein-AM fluorescence, 48 h, basal, profiling panel (AID 1162); conditions: higher = more signal; note: test concentration not given here
[12] = compound effects on differentiated 3T3-L1 adipocyte viability – cell-based, 3T3-L1 adipocytes, calcein-AM fluorescence, 48 h, basal, profiling panel (AID 1163); conditions: 3T3-L1 adipocytes viability, higher = more signal; note: test concentration not given here
[13] = compound effects on hepatocellular carcinoma cell viability – HepG2, calcein-AM fluorescence, 48 h, basal, profiling panel (AID 1164); conditions: higher = more signal; note: test concentration not given here
[14] = compound effects on multiple myeloma cell viability – MM1S, calcein-AM fluorescence, 48 h, basal, profiling panel (AID 1165); conditions: higher = more signal; note: test concentration not given here
[15] = calcein-AM signal in unstimulated myeloma cells – cell-based, calcein-AM fluorescence, 48 h, PK04 Diversity Set, profiling panel (AID 1166); conditions: RPMI8226 myeloma viability, higher = more signal;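 note: cells grown under basal conditions without added stimulus; test concentration not given here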
[16] = JC-1 mitochondrial signal, unstimulated HepG2 cells – cell-based, JC-1 fluorescence, 24 h, 100 nL compound, profiling panel (AID 1167); conditions: HepG2 mitochondrial potential, higher = more signal; note: test concentration not given here
[17] = JC-1 mitochondrial signal, unstimulated adipocytes – cell-based, JC-1 fluorescence, 3T3-L1 adipocytes, 24 h, 100 nL compound, profiling panel (AID 1168); conditions: JC-1 mitochondrial fluorescence, higher = more signal, called active from +8 up or from −8 down; note: test concentration not given here
[18] = JC-1 mitochondrial signal, unstimulated myeloma cells – cell-based, JC-1 fluorescence, RPMI8226, 24 h, 100 nL compound, profiling panel (AID 1169); conditions: JC-1 mitochondrial potential fluorescence, higher = more signal; note: test concentration not given here
[19] = JC-1 mitochondrial signal, unstimulated MM1S myeloma – cell-based, JC-1 fluorescence, 24 h, 100 nL compound, profiling panel (AID 1170); conditions: MM1S mitochondrial potential, higher = more signal; note: test concentration not given here
[20] = resazurin metabolic signal in A549 cells – cell-based, resazurin fluorescence, 24 h, PK04 Diversity Set, profiling panel (AID 1171); conditions: A549 viability, higher = more signal, called active from +8 up or from −8 down; note: test concentration not given here

Chain of NADPH oxidase 2 (Homo sapiens) (P04839 whole entry, looked up): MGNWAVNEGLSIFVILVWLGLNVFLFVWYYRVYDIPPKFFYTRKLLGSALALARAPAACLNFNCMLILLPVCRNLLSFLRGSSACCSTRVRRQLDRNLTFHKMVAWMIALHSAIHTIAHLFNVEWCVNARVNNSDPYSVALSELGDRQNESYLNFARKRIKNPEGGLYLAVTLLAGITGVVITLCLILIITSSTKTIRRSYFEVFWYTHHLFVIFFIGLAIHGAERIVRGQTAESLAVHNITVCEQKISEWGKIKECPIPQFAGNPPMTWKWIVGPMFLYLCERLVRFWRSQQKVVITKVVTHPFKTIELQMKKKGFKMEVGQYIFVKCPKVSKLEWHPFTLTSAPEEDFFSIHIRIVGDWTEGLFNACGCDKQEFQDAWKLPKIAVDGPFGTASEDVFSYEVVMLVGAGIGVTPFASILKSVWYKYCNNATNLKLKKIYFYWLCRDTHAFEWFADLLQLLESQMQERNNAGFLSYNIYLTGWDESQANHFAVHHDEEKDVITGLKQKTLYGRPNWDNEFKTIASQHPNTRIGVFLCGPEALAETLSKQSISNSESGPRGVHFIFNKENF
Chain of NADPH oxidase 4 (Homo sapiens) (Q9NPH5 whole entry, looked up): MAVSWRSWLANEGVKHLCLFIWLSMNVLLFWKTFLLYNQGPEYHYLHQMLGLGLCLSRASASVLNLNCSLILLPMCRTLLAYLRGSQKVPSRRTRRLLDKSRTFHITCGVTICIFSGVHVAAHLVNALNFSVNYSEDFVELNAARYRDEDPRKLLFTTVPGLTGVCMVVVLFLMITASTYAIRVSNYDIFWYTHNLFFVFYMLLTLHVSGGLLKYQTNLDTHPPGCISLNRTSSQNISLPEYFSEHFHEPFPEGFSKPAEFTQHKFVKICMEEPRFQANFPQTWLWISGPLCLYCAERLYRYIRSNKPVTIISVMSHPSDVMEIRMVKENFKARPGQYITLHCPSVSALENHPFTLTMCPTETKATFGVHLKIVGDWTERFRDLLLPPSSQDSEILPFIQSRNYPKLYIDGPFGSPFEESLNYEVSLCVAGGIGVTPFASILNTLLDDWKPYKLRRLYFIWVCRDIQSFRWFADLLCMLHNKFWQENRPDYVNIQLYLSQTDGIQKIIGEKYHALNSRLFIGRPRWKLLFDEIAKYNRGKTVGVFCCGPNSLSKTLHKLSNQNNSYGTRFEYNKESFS
Chain of NADPH oxidase 5 (Homo sapiens) (Q96PH1 whole entry, looked up): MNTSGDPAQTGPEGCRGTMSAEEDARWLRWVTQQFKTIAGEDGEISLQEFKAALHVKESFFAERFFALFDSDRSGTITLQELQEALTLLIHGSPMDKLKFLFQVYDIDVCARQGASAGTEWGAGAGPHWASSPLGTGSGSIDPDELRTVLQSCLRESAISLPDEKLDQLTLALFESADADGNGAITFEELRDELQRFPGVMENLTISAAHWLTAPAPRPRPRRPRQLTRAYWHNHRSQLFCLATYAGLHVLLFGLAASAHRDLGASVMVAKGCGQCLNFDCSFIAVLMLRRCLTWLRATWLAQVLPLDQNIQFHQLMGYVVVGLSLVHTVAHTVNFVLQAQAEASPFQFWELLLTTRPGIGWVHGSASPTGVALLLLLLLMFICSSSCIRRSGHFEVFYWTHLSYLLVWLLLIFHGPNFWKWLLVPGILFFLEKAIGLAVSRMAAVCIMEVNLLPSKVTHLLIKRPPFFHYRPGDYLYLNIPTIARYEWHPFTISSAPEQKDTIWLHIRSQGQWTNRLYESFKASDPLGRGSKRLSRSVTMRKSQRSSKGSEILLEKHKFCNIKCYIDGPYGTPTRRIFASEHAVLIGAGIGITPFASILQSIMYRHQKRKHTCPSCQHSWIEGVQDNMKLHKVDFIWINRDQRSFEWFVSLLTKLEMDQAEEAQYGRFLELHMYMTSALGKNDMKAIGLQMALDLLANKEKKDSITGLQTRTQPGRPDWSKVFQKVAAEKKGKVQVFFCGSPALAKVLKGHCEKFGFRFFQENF

Structure (SMILES)	z-score [1]	composite z-score [2]	z-score [3]	z-score [4]	z-score [5]	z-score [6]	z-score [7]	z-score [8]	z-score [9]	z-score [10]	z-score [11]	z-score [12]	z-score [13]	z-score [14]	z-score [15]	z-score [16]	z-score [17]	z-score [18]	z-score [19]	z-score [20]
CCN1C(=O)[C@H]2[C@H]3[C@H](O)[C@H](O)CC(=NO[C@@H](C)c4cn([C@H](CO)Cc5ccccc5)nn4)[C@@H]3CC[C@H]2C1=O	0.115 (inactive)	0.0618	0.202 (inactive)	0.453 (inactive)	0.357 (inactive)	0.146 (inactive)	-0.66	0.0799 (inactive)	-2.08 (inactive)	0.0391	-0.293	0.0248	-0.644	-1.59	-0.784	-0.559	-1.49 (inactive)	0.695	0.0117	-0.499 (inactive)
CCOC(=O)[C@H](CC(C)C)NC(=O)CCC1CC(OC(=O)NCc2ccc3c(c2)OCO3)CC2(CCCC(COC(=O)NCC3CCCCC3)O2)O1 (stereo not given in full)	0.192 (inactive)	0.237	1.35 (inactive)	0.0043 (inactive)	-0.116 (inactive)	-0.0704 (inactive)	0.542	-0.541 (inactive)	0.563 (inactive)	0.61	1.2	-0.721	-0.991	-1.2	0.599	0.498	0.368 (inactive)	-0.247	-0.972	1.26 (inactive)
CCCCc1nc2c(c3c1C[C@H](C)OC3)CN(CCOc1ccccc1)CC2	0.19 (inactive)	-0.0186	1.3 (inactive)	-0.611 (inactive)	0.128 (inactive)	-0.421 (inactive)	1.86	-0.201 (inactive)	0.25 (inactive)	0.747	1.71	0.734	0.681	0.039	-0.657	1.76	0.494 (inactive)	0.539	0.568	-0.682 (inactive)
O=C1[C@H]2[C@H]3[C@H](O)[C@H](O)CC(=NOC[C@@H](O)COCc4ccco4)[C@@H]3CC[C@H]2C(=O)N1C[C@@H]1CCCO1	0.916 (inactive)	-0.0061	2.05 (inactive)	0.544 (inactive)	-0.0602 (inactive)	0.329 (inactive)	-0.605	0.222 (inactive)	0.374 (inactive)	0.382	0.863	-1.2	-0.128	0.524	-0.295	0.607	1.25 (inactive)	-0.32	-0.796	0.0753 (inactive)
C=CC[C@@H]1C=C[C@H](ON=C(C)CCC(=O)OC[C@H]2O[C@H](C#Cc3ccccc3)C=C[C@@H]2Oc2ccc(C)cc2)[C@@H](CO)O1	-1.44 (inactive)	0.0594	28 (active)	6.05 (inactive)	0.068 (inactive)	1.57 (inactive)	-0.383	-0.367 (inactive)	0.0773 (inactive)	-0.431	0.572	-0.48	-0.0329	0.551	-0.737	-0.429	-0.311 (inactive)	-0.759	-1.08	0.231 (inactive)
CC[C@@H](c1ccccc1)n1c(=O)n2n(c1=O)[C@H]1[C@H](O)[C@@H]3O[C@@H]3C(=O)[C@H]1CC2	0.289 (inactive)	-0.101	-0.48 (inactive)	-0.38 (inactive)	-0.0399 (inactive)	-0.139 (inactive)	-0.126	-6.29 (inactive)	-0.0502 (inactive)	0.324	-0.0457	1.16	-0.481	-3.07	-2.84	-0.914	-0.491 (inactive)	-0.924	-1.72	-0.565 (inactive)
CCOC(=O)NN=C1C[C@@H](O)[C@@H](O)[C@@H]2[C@@H]3C(=O)N(c4cccc(Oc5ccccc5)c4)C(=O)[C@@H]3CC[C@H]12	0.0433 (inactive)	-0.0958	1.6 (inactive)	-1.04 (inactive)	0.0278 (inactive)	-1.58 (inactive)	0.742	-0.515 (inactive)	0.209 (inactive)	-1.33	0.285	1.01	-0.0233	0.0687	0.443	1.03	0.675 (inactive)	0.00981	-1.56	-0.263 (inactive)
CC(C)=CCCC(C)=CCON=C1C[C@@H](O)[C@@H](O)[C@@H]2[C@@H]3C(=O)N(c4cccc(Oc5ccccc5)c4)C(=O)[C@@H]3CC[C@@H]12	-1.15 (inactive)	-0.0501	3.39 (inactive)	-0.298 (inactive)	1.24 (inactive)	-2 (inactive)	0.313	-1.33 (inactive)	-0.237 (inactive)	-3.35	-1.19	0.18	-0.795	-2.22	-3.96	-1.26	0.641 (inactive)	-0.805	0.251	0.919 (inactive)
COc1cccc([C@H]2Oc3ccc(OC)cc3C(=NO[C@@H]3O[C@H](COC(C)=O)[C@@H](OC(C)=O)[C@H](OC(C)=O)[C@H]3OC(C)=O)[C@@H]2O)c1	-1.34 (inactive)	-0.191	0.158 (inactive)	-0.0728 (inactive)	-0.362 (inactive)	0.146 (inactive)	-1.09	0.484 (inactive)	0.905 (inactive)	0.486	0.679	-0.375	-0.104	-0.525	-0.476	-0.515	-3.37 (inactive)	-0.0523	0.0745	-0.416 (inactive)
